Shown are actives, neighbours in structure and some others; about 4.8% of the full set was active somewhere.
Mdm2-MdmX inh – inhibitors of human Mdm2-MdmX association, primary screen, cell-based, luminescence, split luciferase, SaOS-2, uHTS | SaOS-2 split-luciferase Mdm2/MdmX complementation | actives 3% (n = 330,000) | inhibition, % at 8 µM;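 active = inhibition of at least 50% at 8 µM in the primary screen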
Target sequence (O15151 whole entry, looked up): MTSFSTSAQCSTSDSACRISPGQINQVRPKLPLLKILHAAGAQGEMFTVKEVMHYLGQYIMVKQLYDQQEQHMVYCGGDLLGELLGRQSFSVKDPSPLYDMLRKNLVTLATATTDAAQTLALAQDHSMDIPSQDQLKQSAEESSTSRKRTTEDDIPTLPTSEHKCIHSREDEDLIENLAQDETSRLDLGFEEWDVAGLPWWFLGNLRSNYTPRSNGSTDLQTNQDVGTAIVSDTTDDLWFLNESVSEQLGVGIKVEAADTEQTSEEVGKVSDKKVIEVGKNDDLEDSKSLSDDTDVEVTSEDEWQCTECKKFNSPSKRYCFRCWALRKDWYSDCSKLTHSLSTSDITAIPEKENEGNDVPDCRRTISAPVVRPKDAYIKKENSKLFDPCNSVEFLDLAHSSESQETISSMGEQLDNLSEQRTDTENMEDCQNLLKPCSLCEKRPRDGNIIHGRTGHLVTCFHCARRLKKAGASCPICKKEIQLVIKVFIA
Target sequence (Q00987 whole entry, looked up): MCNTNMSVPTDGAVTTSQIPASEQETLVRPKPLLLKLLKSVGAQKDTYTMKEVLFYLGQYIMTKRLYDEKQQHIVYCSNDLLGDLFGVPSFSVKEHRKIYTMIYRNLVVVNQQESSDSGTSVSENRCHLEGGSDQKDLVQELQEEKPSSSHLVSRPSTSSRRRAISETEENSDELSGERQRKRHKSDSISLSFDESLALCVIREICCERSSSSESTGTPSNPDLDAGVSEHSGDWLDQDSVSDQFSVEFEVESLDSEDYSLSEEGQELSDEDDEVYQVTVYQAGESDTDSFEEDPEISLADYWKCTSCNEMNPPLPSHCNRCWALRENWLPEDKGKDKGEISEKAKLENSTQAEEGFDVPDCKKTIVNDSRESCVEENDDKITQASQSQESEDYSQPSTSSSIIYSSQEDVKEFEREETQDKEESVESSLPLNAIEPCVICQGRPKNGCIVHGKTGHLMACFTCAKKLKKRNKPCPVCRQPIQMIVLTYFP
Beta cell apopt – inhibitors of cytokine-induced beta cell apoptosis, primary screen, luminescence. INS-1E cytokine-induced death, ATP luminescence, 48 h; percent of positive-control rescue, neutral wells zero. protection from apoptosis, % (test concentration not listed). actives 0.8% (n = 300,000);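 active = Every replicate reaches about 75%, or at least half do and their mean reaches it too, limit read from the data; inconclusive = At least half of replicates reach the limit but their mean does not; inactive = Under half of replicates reach the limit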;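 also: 0% = cytokine-treated negative control wells and 100% = positive control rescue; higher means more ATP so stronger rescue from cytokine killing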
MPTP inh – mitochondrial permeability transition pore inhibitors, primary screen, biochemical, isolated mouse mitochondria, absorbance; actives 1.4% (n = 360,000); inhibition, % at 10 µM; Ca2+ swelling absorbance, 30 min;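 active = inhibition of 50% or more, scaled per plate between neutral and stimulator controls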;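 also: 0% = DMSO wells given calcium and 100% = 1 mM EGTA wells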
CSC inhib – cancer stem cell viability inhibitors, primary screen, luminescence. cancer stem cell-like cells viability. inhibition, % at 7.5 µM. actives 1.1% (n = 300,000). AID 2717, 2010; in the data active = inhibition above about 75%; inconclusive = no clear call, values can overlap the other calls; tested in HMLE shEcad cells
Calb FLC – C. albicans growth inhibition with fluconazole, primary screen, CaCi-2 strain, Alamar Blue fluorescence. C. albicans CaCi-2 (fluconazole-resistant clinical isolate) + fluconazole, 48 h. growth inhibition, % (concentration not given with the values). actives 0.57% (n = 300,000);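 active = growth inhibition above about 58% in most replicates, limit read from the data, passing the limit was not always enough; inconclusive = exactly half the replicates above a set limit; inactive = most replicates below a set limit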;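 also: all wells also contain fluconazole at 8 µg/ml as a sub-toxic cotreatment; 0% = median of DMSO wells and 100% = median of geldanamycin control wells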
Mdm2 MdmX conf – Mdm2-MdmX complex disruptors, retested hits, confirmation, luminescence, single concentration; AID 489028, 2010; inhibition, % at 8 µM; Mdm2-MdmX binding, luminescent assay; shares compounds with Mdm2-MdmX inh; actives 55% (n = 10,000); in the data active = inhibition above about 40%
FLuc counter – full-length luciferase signal inhibition, confirmation, counter-screen for Mdm2/MdmX interaction inhibitor project, cell-based, single concentration, SaOS-2; shares compounds with Mdm2-MdmX inh; SaOS-2 full-length luciferase counterscreen, luminescence; inhibition, % at 8 µM; actives 77% (n = 6,200);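 active = mean inhibition at 8 µM reaching about 37%, which flags the compound as non-specific, limit read from the data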;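 also: p53-null SaOS-2 cells with luciferase driven by a doxycycline-inducible promoter; compound on cells about two nights before reading with doxycycline added after day one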
MPTP counter – fluorescence retest of MPTP screen hits in isolated mitochondria, single concentration | shares compounds with MPTP inh | membrane potential, Rhodamine 123 fluorescence | inhibition, % at 10 µM | actives 78% (n = 5,000) | AID 624504, 2012; in the data active = inhibition above about 22%;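 also: 0% = DMSO vehicle and 100% = positive control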
* marks the source's active call; other numbers are inactive results; ? = inconclusive; / = no result given.

SMILES	Mdm2-MdmX inh	Beta cell apopt	MPTP inh	CSC inhib	Calb FLC	Mdm2 MdmX conf	FLuc counter	MPTP counter
COC(=O)[C@@]12C[C@@H](CC(=O)NCC34CC5CC(CC(C5)C3)C4)C(=O)N(CCc3ccc(OC)c(OC)c3)C1=CCC(C)(C)C2	/	/	-3	/	/	/	/	/
CC(NCCC(c1ccccc1)c1ccccc1)c1ccccc1 (configuration not stated)	58*	19	94*	18	/	16	/	-2
CC(OC(=O)c1cc(Br)ccc1O)C(=O)Nc1ccc(S(=O)(=O)N2CCCC2)cc1 (configuration not stated)	63*	10	87*	20	/	43*	73*	91*
O=C(Nc1cccc([N+](=O)[O-])c1)Nc1ccc2c(c1)CCC2	72*	36	86*	-3	-14	22	/	76*
CCCCNc1c(-c2cccc(-c3ccc(OC)cc3)c2)nc2cc(C)ccn12	92*	56	63*	/	/	-1	/	102*
Cn1c(=O)c2c(nc(NCc3ccco3)n2C/C=C/c2ccccc2)n(C)c1=O	51*	52	89*	16	9	22	/	106*
O=C(Nc1ccc(Cl)cc1)Nc1nnc(CSCc2ccc(Cl)cc2)s1	98*	?	84*	59	2	21	/	50*
Cc1ccc(NC(=O)CSc2nc(=O)cc(N)n2-c2ccccc2)cc1	-12	-9	0	0	14	/	/	/
O=C(N/N=C/c1cc(Br)cc(Br)c1O)c1cccc(S(=O)(=O)N2CCOCC2)c1	59*	-11	69*	20	17	60*	30	-5
Cc1ccccc1CNc1ncnc2cc(Cl)ccc12	6	3	1	21	6	/	/	/
CC(Nc1nc(-c2ccc(F)cc2)cs1)c1nc2cc(Cl)c(N3CCCCC3)cc2n1CCCO (configuration not stated)	75*	16	2	27	-22	18	/	/
O=C(N/N=C/c1cn(-c2ccccc2)nc1-c1cccnc1)c1ccc(F)cc1	19	5	0	-18	4	/	/	/
CN1C[C@@H]2C(c3ccc(Cl)nc3)C3(c4ccc(C#N)cc4)CC2(C3)[C@H]1c1ccccc1 (some centres not stated)	8	34	1	1	19	/	/	/
Cc1cccc(CN2CCN(C3CN(Cc4cn(Cc5ccccc5C(F)(F)F)nn4)S(=O)(=O)C3)CC2)c1 (configuration not stated)	/	/	-1	/	/	/	/	/
COc1ccc2c(c1)C(=O)C(=O)N2CC1COc2ccccc2O1 (configuration not stated)	54*	-2	0	23	14	25	/	/
CC(=O)c1ccc(NC(=O)Nc2ccc3c(c2)N(C)C(=O)CS3)cc1	69*	-6	96*	-2	-10	35	/	77*
CC1=C/C(=N\OS(=O)(=O)c2ccccc2)C(C)=CC1=O	96*	112*	98*	118*	/	84*	53*	100*
CC(C)Cn1c([N+](=O)[O-])nc2c1c(=O)[nH]c(=O)n2C	34	-8	1	22	-6	/	/	/
O=C(N/N=C/c1c(O)ccc2ccccc12)c1cccc(C(F)(F)F)c1	74*	/	99*	/	90*	81*	21	42*
O=C(N/N=C/c1cccc(O)c1)c1ccc(NC(=O)C2CCCCC2)cc1	30	5	1	11	?	/	/	/
COc1ccc(C(=O)N2CCCC(c3cc(C(=O)NCc4ccc(F)cc4)no3)C2)cc1 (configuration not stated)	/	/	1	/	/	/	/	/
Cn1nc(C(F)(F)F)c2cc(C(=O)Nc3ccc(C(F)(F)F)cc3)sc21	61*	35	91*	72	23	12	/	75*
CCCC(=O)N1CCCC(c2cc(C(=O)Nc3ccccc3)no2)C1 (configuration not stated)	/	/	1	/	/	/	/	/
COc1ccc(C(=O)C(CN2CCOCC2)c2ccccc2)cc1 (configuration not stated)	80*	-36	-2	50	3	81*	27	/
CCCCNC(=O)c1ccc(Cc2cn(C)c3ccccc23)nc1	/	/	1	/	/	/	/	/
SMILES	Mdm2-MdmX inh	Beta cell apopt	MPTP inh	CSC inhib	Calb FLC	Mdm2 MdmX conf	FLuc counter	MPTP counter
N#Cc1nccnc1S(=O)(=O)c1cccs1	74*	20	/	14	-9	47*	0	/
COc1ccc(NS(=O)(=O)c2cccc(C(=O)OCC(=O)N3CCN(c4ccc(OC)cc4)CC3)c2)cc1	25	19	0	3	/	/	/	/
CCOC(=O)Cn1c(-c2ccccc2)cc(SC)c(C#N)c1=O	0	-10	1	-17	1	/	/	/
Cc1ccc(Cl)cc1NC(=O)CC(O)(C(F)(F)F)C(F)(F)F	59*	/	95*	42	-38	28	/	93*
CC(C)(C)OC(=O)CC[C@@H](C(=O)NCCCCCCCCCCC(=O)N1CCN(C(=O)OC(C)(C)C)CC1)n1cc(CCCCCNC(=O)OC(C)(C)C)nn1	-11	12	1	-1	/	/	/	/
c1cncc(CNc2nc(-c3cccnc3)nc3ccccc23)c1	12	5	0	0	1	/	/	/
CC(C)N(Cc1ccccc1)C(=O)CN1C(=O)COc2ccc(S(=O)(=O)N3CCCCCC3)cc21	9	6	-2	11	3	/	/	/
COc1cc(C(O)c2nc(-c3cccc(C(C)C)c3)cs2)ccc1F (configuration not stated)	/	/	4	/	/	/	/	/
CN(Cc1nc2ccccc2c(=O)[nH]1)C(=O)c1cccc(S(=O)(=O)N2CCc3ccccc32)c1	81*	6	2	24	/	55*	68*	/
Cc1ccc(NC(=O)c2ccccc2NS(=O)(=O)c2ccc(Cl)s2)cc1	90*	77*	68*	51	78*	81*	29	76*
COc1ccc(NC(=O)Nc2ccc3c(c2)N(C)C(=O)CS3)cc1Cl	59*	/	93*	17	2	42*	53*	68*
Cc1noc(-c2ccc(C(F)(F)F)cc2)c1NC(=O)Nc1ccc(Cl)cc1	95*	105*	75*	52	-7	76*	24	72*
